In PubChem BioAssay:
Where “and” joins values, the source holds several entries; their conditions need not be identical. Equal values may be shown once. Calls of active or inactive are those of the source. Cut-off read from the data, not from the text of the source, unless noted: active = inhibition above about 80%; inactive = the rest.

Assays:
[1] = growth inhibition, single agents and combos, LFS_MB_1R, cell-based, cisplatin or BGB combos, synergistic combos for chromothripsis tumors (AID 1671452); conditions: LFS_MB_1R medulloblastoma cells, stronger effect = higher value;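 note: cells exposed for 96 hours before readout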
[2] = growth inhibition, single agents and combos, CRL2098, cell-based, BGB or cisplatin IC20 combos, synergistic combos for chromothripsis tumors (AID 1671454); conditions: CRL2098 osteosarcoma cells, drug combinations, stronger effect = higher value;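 note: cells exposed for 96 h before readout; 0% = vehicle DMSO and 100% = killing by high DMSO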
[3] = growth inhibition, single agents and combos, HD-MB03, cell-based, BGB or cisplatin IC20 combos, synergistic combos for chromothripsis tumors (AID 1671455; in the data active = inhibition above about 83%;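 note: 0% = vehicle DMSO and 100% = high DMSO as cytotoxic control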); conditions: HD-MB03 medulloblastoma cells, stronger effect = higher value
[4] = growth inhibition, single agents and combos, UWB1.289, cell-based, BGB or cisplatin combos, synergistic combos for chromothripsis tumors (AID 1671456); conditions: UWB1.289 ovarian carcinoma cells, stronger effect = higher value;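 note: cells exposed to compound for four days; 0% = vehicle DMSO and 100% = killing by high DMSO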
[5] = growth inhibition, single agents and combos, LFS_MB_2R, cell-based, cisplatin combos, synergistic combos for chromothripsis tumors (AID 1671457); conditions: LFS_MB_2R medulloblastoma cells, stronger effect = higher value;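 note: cells exposed to compound for four days before readout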
[6] = UWB1.289_BRCA1 ovarian cancer growth, cell-based, BGB or cisplatin combinations (AID 1671459); conditions: UWB1.289 BRCA1 ovarian carcinoma, drug combinations, stronger effect = higher value
[7] = drug combination toxicity in non-malignant astrocytes – cell-based, BGB or cisplatin IC20 combos, cytotoxicity control for chromothriptic childhood tumor combination screen (AID 1671460); conditions: Human astrocytes, viability inhibition, drug combinations, at 0.5 µM, stronger effect = higher value;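 note: cells exposed to compounds for 96 hours before viability readout; 0% = vehicle and 100% = killing control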
[8] = molecular target: NAD(+) hydrolase SARM1 (Homo sapiens) (UniProt Q6SZW1); assay: blocking NAD cleavage by SARM1 SAM-TIR – cell lysate, NAD-Glo luminescence (AID 1508614;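 active = compound whose remaining NAD level is above about 45 nM, limit read from the data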;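 note: higher remaining NAD means stronger inhibition of SARM1 NADase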); conditions: SAM-TIR HEK293T lysate NADase, at 1 µM, stronger effect = higher value
Sequence of NAD(+) hydrolase SARM1 (Homo sapiens) (Q6SZW1 whole entry, looked up): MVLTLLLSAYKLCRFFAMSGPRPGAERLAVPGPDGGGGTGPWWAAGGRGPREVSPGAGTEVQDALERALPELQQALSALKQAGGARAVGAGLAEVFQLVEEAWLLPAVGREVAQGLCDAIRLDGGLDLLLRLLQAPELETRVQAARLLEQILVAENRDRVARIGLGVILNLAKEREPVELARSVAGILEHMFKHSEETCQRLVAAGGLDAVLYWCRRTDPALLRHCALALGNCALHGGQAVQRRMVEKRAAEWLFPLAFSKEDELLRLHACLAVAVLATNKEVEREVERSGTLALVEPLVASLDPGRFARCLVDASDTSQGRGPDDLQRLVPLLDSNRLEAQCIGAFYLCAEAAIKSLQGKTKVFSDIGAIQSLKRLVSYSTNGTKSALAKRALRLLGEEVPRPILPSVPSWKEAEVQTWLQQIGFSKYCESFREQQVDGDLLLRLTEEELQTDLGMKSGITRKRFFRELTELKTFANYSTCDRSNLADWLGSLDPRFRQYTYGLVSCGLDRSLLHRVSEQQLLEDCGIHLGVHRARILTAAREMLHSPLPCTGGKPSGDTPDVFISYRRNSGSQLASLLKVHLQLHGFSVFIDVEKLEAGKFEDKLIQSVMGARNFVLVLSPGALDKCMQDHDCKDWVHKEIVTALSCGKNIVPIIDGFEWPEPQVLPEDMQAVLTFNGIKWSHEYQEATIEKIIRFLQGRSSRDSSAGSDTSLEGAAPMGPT

[9] = liver-stage malaria parasite load reduction – cell-based, known kinase inhibitor set, luminescence, hepatoma host viability (AID 624392; call rule not given here;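 note: infected cells incubated roughly two days before readout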); conditions: Plasmodium liver stage in hepatoma cells, luciferase luminescence, concentration not given here; liver cell % of control: measured here: host liver cell viability; parasite % of control: stronger effect = lower value
[10] = galactose survival enhancers in mitochondrial complex I cybrids – cell-based, galactose medium, ATP luminescence, primary screen (AID 1645843;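 active = z-score of at least 1.8 in each of two replicates, scored against plate mean and spread of sample wells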;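 note: positive z means more ATP and so rescue of galactose-driven cybrid death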); conditions: complex I mutant cybrid cells, 72 h, stronger effect = higher value
[11] = P. berghei load reduction in hepatocytes – cell-based, HepG2, luciferase luminescence, HepG2 viability, primary screen (AID 624349; in the data active = parasite load remaining mostly below about 12%, no sharp cut-off; inactive = mostly above about 10%;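 note: 100% = mean of DMSO negative control wells on the same plate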); conditions: P. berghei liver stage in HepG2, luciferase luminescence, concentration not given here; parasite load remaining: stronger effect = lower value; viability: measured here: HepG2 viability without parasites
[12] = compounds altering viability of human ES cells (AID 493140; call rule not given here;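 note: cells exposed to compounds for four days before counting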); conditions: human embryonic stem cell survival screen; stronger effect = higher value
[13] = measured here: combination with BGB IC40, at 0.05 µM
[14] = measured here: combination with cisplatin, at 0.5 µM
[15] = measured here: combination with cisplatin, at 5 µM
[16] = measured here: combination with BGB at IC20, at 0.5 µM
[17] = measured here: combination with cisplatin at IC20, at 0.5 µM
[18] = measured here: combo with BGB at IC20, at 0.5 µM
[19] = measured here: combo with cisplatin at IC20, at 0.5 µM
[20] = measured here: inhibition with BGB combination, at 0.05 µM
[21] = measured here: inhibition with cisplatin combination, at 0.05 µM
[22] = BGB combination, concentration series, at 5 µM
[23] = cisplatin combination, concentration series, at 5 µM
[24] = measured here: combo with BGB IC20
[25] = measured here: combo with cisplatin IC20

## CN(C)CCN1C(=O)c2cccc3cc(N)cc(c23)C1=O
[1]; at 0.5 µM
  inhibition: -23% (inactive)
[1]; [13]
  inhibition: -41.2%
[1]; [14]
  inhibition: -45%
[1]; [15]
  inhibition: 16.5%
[2]; at 0.5 µM
  inhibition: -63% (inactive)
[2]; [16]
  inhibition: -22.2%
[2]; [17]
  inhibition: -129%
[3]; at 0.5 µM
  inhibition: 1.51% (inactive)
[3]; [18]
  inhibition: -11.9%
[3]; [19]
  inhibition: 14.4%
[4]; at 0.5 µM
  inhibition: -5.91% (inactive)
[4]; [20]
  inhibition: -1.98%
[4]; [21]
  inhibition: -18.9%
[5]; at 0.5 µM
  inhibition: -25.1% (inactive)
[5]; [14]
  inhibition: -29.2%
[5]; [15]
  inhibition: -2.51%
[6]; [22]
  inhibition: 38.8%
[6]; at 0.5 µM
  inhibition: -2.87% (inactive)
[6]; [23]
  inhibition: 37.9%
[7]
  inhibition: 2.38% (inactive)
[7]; [24]
  inhibition: -2.82%
[7]; [25]
  inhibition: -2.98%

## C[C@H]1[C@H](OC(=O)CCC(=O)O)O[C@@H]2O[C@@]3(C)CC[C@H]4[C@H](C)CC[C@@H]1[C@@]24OO3
[8]
  remaining NAD: 10 nM (inactive)

## C[C@]1(c2nc3c(C(N)=O)cccc3[nH]2)CCCN1
[1]; at 0.5 µM
  inhibition: -23.5% (inactive) and -13.6% (inactive)
[1]; [13]
  inhibition: -41.9% and -23.5%
[1]; [14]
  inhibition: -45.7% and 4.68%
[1]; [15]
  inhibition: -38.3% and -18.5%
[2]; at 0.5 µM
  inhibition: -49.8% (inactive) and -59.1% (inactive)
[2]; [16]
  inhibition: -12.1% and -70.3%
[2]; [17]
  inhibition: -110% and -65.8%
[3]; at 0.5 µM
  inhibition: -8.8% (inactive) and -9.57% (inactive)
[3]; [18]
  inhibition: -16.2% and -2.73%
[3]; [19]
  inhibition: -3.64% and -17.6%
[4]; at 0.5 µM
  inhibition: -9.31% (inactive) and 2.13% (inactive)
[4]; [20]
  inhibition: -8.28% and -17%
[4]; [21]
  inhibition: -23.7% and -11.7%
[5]; at 0.5 µM
  inhibition: -25% (inactive) and -15.4% (inactive)
[5]; [14]
  inhibition: -36.7% and -21.6%
[5]; [15]
  inhibition: -29.1% and -120%
[6]; [22]
  inhibition: 10.2% and -0.186%
[6]; at 0.5 µM
  inhibition: -7.22% (inactive) and -0.79% (inactive)
[6]; [23]
  inhibition: -4.84% and 4.22%
[7]
  inhibition: 9.85% (inactive) and -2.9% (inactive)
[7]; [24]
  inhibition: -1.53% and -5.78%
[7]; [25]
  inhibition: 9.8% and -13.1%

## O=C(O)[C@H](Cc1c[nH]c2ccccc12)N1C(=O)c2ccccc2C1=O
[1]; at 0.5 µM
  inhibition: -21% (inactive)
[1]; [13]
  inhibition: -49.9%
[1]; [14]
  inhibition: -9.64%
[1]; [15]
  inhibition: -81.2%
[2]; at 0.5 µM
  inhibition: -82% (inactive)
[2]; [16]
  inhibition: -46.6%
[2]; [17]
  inhibition: -131%
[3]; at 0.5 µM
  inhibition: -20.5% (inactive)
[3]; [18]
  inhibition: -26.8%
[3]; [19]
  inhibition: -27.1%
[4]; at 0.5 µM
  inhibition: -10.8% (inactive)
[4]; [20]
  inhibition: -20.2%
[4]; [21]
  inhibition: -43.5%
[5]; at 0.5 µM
  inhibition: -17.3% (inactive)
[5]; [14]
  inhibition: -13%
[5]; [15]
  inhibition: -8.45%
[6]; [22]
  inhibition: -11.5%
[6]; at 0.5 µM
  inhibition: -15.7% (inactive)
[6]; [23]
  inhibition: -28.9%
[7]
  inhibition: -2.94% (inactive)
[7]; [24]
  inhibition: -8.01%
[7]; [25]
  inhibition: 4.01%

## Cc1ccc2nc(NCCN)c3ncc(C)n3c2c1
[1]; at 0.5 µM
  inhibition: 1.37% (inactive)
[1]; [13]
  inhibition: -13.1%
[1]; [14]
  inhibition: -5.04%
[1]; [15]
  inhibition: 83.6%
[2]; at 0.5 µM
  inhibition: -21.4% (inactive)
[2]; [16]
  inhibition: 13.8%
[2]; [17]
  inhibition: -60.3%
[3]; at 0.5 µM
  inhibition: -5.33% (inactive)
[3]; [18]
  inhibition: -7.44%
[3]; [19]
  inhibition: -1.09%
[4]; at 0.5 µM
  inhibition: -4.12% (inactive)
[4]; [20]
  inhibition: -17.4%
[4]; [21]
  inhibition: -11.7%
[5]; at 0.5 µM
  inhibition: -14.5% (inactive)
[5]; [14]
  inhibition: -10.3%
[5]; [15]
  inhibition: 15.9%
[6]; [22]
  inhibition: 91.7%
[6]; at 0.5 µM
  inhibition: 1.55% (inactive)
[6]; [23]
  inhibition: 76.1%
[7]
  inhibition: -0.35% (inactive)
[7]; [24]
  inhibition: 0.763%
[7]; [25]
  inhibition: 2.83%

## O=C(O)c1ccc2c(c1)nc(Nc1cccc(Cl)c1)c1ccncc12
[9]
  liver cell % of control: 84.7% and 84.9% and 89.8%
  parasite % of control: 247% (inactive) and 142% (inactive) and 94.6% (inactive)

## CCCCCCCCCCCC(CC1OC(=O)C1CCCCCC)OC(=O)C(CC(C)C)NC=O (centres undefined)
[10]
  z-score: -1.84 (inactive)

## CS(=O)(=O)c1ccc(C(=O)Nc2ccc(Cl)c(-c3ccccn3)c2)c(Cl)c1
[10]
  z-score: 0.355 (inactive)

## C=CC[N+]1([C@H]2C[C@H]3[C@@H]4CC[C@H]5C[C@H](O)[C@@H](N6CCOCC6)C[C@]5(C)[C@H]4CC[C@]3(C)[C@H]2OC(C)=O)CCCC1
[11]
  parasite load remaining: 25.4% (inactive)
  viability: 138%
[10]
  z-score: 0.25 (inactive)

## CN(C(Cc1ccc(OS(=O)(=O)c2cccc3cnccc23)cc1)C(=O)N1CCN(c2ccccc2)CC1)S(=O)(=O)c1cccc2cnccc12 (centres undefined)
[12]
  survival: 94.6 (inactive)

## O=C(Nc1cc(Cl)cc2c1[nH]c1cnccc12)c1cccnc1
[11]
  parasite load remaining: 33.8% (inactive)
  viability: 87.1%
